According to the supplement of paper PMC6555819:

Each sequence was assayed on RXRa DBDmut IVT, anti-RXR (DBD mutation: RXRa K156A/R161A, NR concentration 90 nM) (assay: PBM binding z-score (relative to random genomic background probes); higher = stronger binding; sequences stand for … in GC…GCGATTGACAGCGTAGAATGAAGG).
Outline: (§1)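 Regression normalization was applied to scanned fluorescence from custom Agilent 4×180K protein-binding microarrays. Before scanning, arrays were incubated 1 h with ligand-free nuclear receptor dimers, and binding was detected with antibodies against each partner (one per run). Binding z-scores use the random background probes as reference.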
Work on CGAACAAGGTCAAAGGACAGTGAAAGGCGACGTA yielded a PBM binding z-score of 3.59.
In the case of ATATGTAGGTTAAGGTCATTCAGAAAGTAGGGAA, the PBM binding z-score is reported as 2.75.
With CTATGTAGGTTAAGGGGGTCACTCAGTTTGAAAG the PBM binding z-score was 1.85.
CAAGCTAGGTCAAGAGGTCAAAGTCCGCTTCCCG was tested, and the PBM binding z-score was 2.58.
Sequence CGAACTAGGTCAAAGGACAGTAAAAGGCGACGTA has a PBM binding z-score of 1.33.
Work on TCGAGTAGGTTCCGGGGGCATTCAGGGATGAAGA yielded a PBM binding z-score of 1.02.
TGAATGAGGTTTAAGATCAGGGAACGTGGCGTCG gave a PBM binding z-score of -0.0681.
For TCGAGTAGGTTACGGGGGCATTCAAGGATGAAGA, the PBM binding z-score was 1.68.
CGAACTGGGTCAAAGGACAGTGAAAGGCGACGTA gave a PBM binding z-score of 0.996.
TCGAGTTGGTTACGGGGGCATTCAGGGATGAAGA was tested, and the PBM binding z-score was 2.61.
For CGAACTAGGTCACAGGACAGTGAAAGGCGACGTA, the PBM binding z-score was 1.61.
In the case of CCGAGTGGGTTACGAGGGGGCATTCAGTGCGAAT, the PBM binding z-score is reported as 1.09.
Sequence CAAACTAGGTCACCGGAAAGTCAAAGTCCGCATG has a PBM binding z-score of 2.01.
Work on CTGAGTAGGTTACGAGGGGGCATTCAGTGCGAAT yielded a PBM binding z-score of 1.46.
CATACCGGGTCAGCTAGGCCAGAGTAGGGACGGC was tested, and the PBM binding z-score was -0.0713.
AGATGTAGGTTAGGGTCATTCAGAAAGTAGGGAA showed a PBM binding z-score of 2.56.
TCGAGTAGGTTACGGGTGCATTCAGGGATGAAGA gave a PBM binding z-score of 0.951.

These sequences were tested on RXRa homodimer (NR concentration 180 nM) in the same assay as above.
Outline: as §1
In the case of TGGAGTAGGTTACGGGGGCATTCAGGGATGAAGA, the PBM binding z-score is reported as 2.83.
Sequence CGTCCAAGGTCAGAGAGGTCAGTGTATGCCGAGT has a PBM binding z-score of 5.29.
Work on CCTACTGGGCCACGAAAGGTGATTGATTCAGTGA yielded a PBM binding z-score of 0.207.
For ATATGTAGGTTAGGGTCATTAAGAAAGTAGGGAA, the PBM binding z-score was 4.57.
ATATGTAGGTAAGGGTCATTCAGAAAGTAGGGAA showed a PBM binding z-score of 4.88.
ATATGTAGGTTAGGGTAATTCAGAAAGTAGGGAA gave a PBM binding z-score of 1.16.
AGTCCAAGTTCACTAGGTAACGTAAGATTCAGCT was tested, and the PBM binding z-score was 1.74.
In the case of TCTCGGAGGACACGAAAAGTCAGAGCTCGACATC, the PBM binding z-score is reported as 0.187.
ATATGTAGGTTAGGGTTATTCAGAAAGTAGGGAA was tested, and the PBM binding z-score was 2.13.
For CGAACTAGGTCACCAAGACAGTGAAGAGGTTGGA, the PBM binding z-score was 3.06.
With CTATGTAAGTTAAGGGGGTCATTCAGTTTGAAAG the PBM binding z-score was 5.16.
Work on CAAACTAGGTCAAGGGGTCAAAGTCCGCTTCCCG yielded a PBM binding z-score of 8.47.
CGCACTAGGTCACCAGGACAGTGAAGAGGTTGGA was tested, and the PBM binding z-score was 3.23.
For CGACCTAGGTCACCAGGACAGTGAAGAGGTTGGA, the PBM binding z-score was 3.92.
Sequence CAAACTAGGTCACGAAAGGTCAACGTCGAATGAC has a PBM binding z-score of 8.35.
In the case of TATACAGGATCAAAGGCCAGAGTACGAATGTCGA, the PBM binding z-score is reported as 0.857.
Work on ATATGTAGGTTCCATCCGGGTCATTCAGGCTATG yielded a PBM binding z-score of 2.18.
CGAACTAGGTCACTAGGACAGTGAAGAGGTTGGA was tested, and the PBM binding z-score was 2.07.
CAAACTAGGTCACCGGGAGGTCAAAGTCCGCATG gave a PBM binding z-score of 7.06.
For GCTGCTAGGTCAGGTTGGTCAACTAACGGGTACG, the PBM binding z-score was 1.17.
For CCGAGTAGGTTACGACGGGGCATTCAGTGCGAAT, the PBM binding z-score was 0.769.
CCGAGTAGGTTACGAGGGGGCATTCGGTGCGAAT showed a PBM binding z-score of 2.22.
With CGAACAAGGTCAAAGGACAGTGAAAGGCGACGTA the PBM binding z-score was 5.76.
In the case of ATATGTAGGTTAAGGTCATTCAGAAAGTAGGGAA, the PBM binding z-score is reported as 4.96.
Sequence CTATGTAGGTTAAGGGGGTCACTCAGTTTGAAAG has a PBM binding z-score of 5.58.
CAAGCTAGGTCAAGAGGTCAAAGTCCGCTTCCCG showed a PBM binding z-score of 8.24.
Sequence CGAACTAGGTCAAAGGACAGTAAAAGGCGACGTA has a PBM binding z-score of 3.25.
TCGAGTAGGTTCCGGGGGCATTCAGGGATGAAGA showed a PBM binding z-score of 1.33.
For TGAATGAGGTTTAAGATCAGGGAACGTGGCGTCG, the PBM binding z-score was 0.388.
In the case of TCGAGTAGGTTACGGGGGCATTCAAGGATGAAGA, the PBM binding z-score is reported as 2.9.
With CGAACTGGGTCAAAGGACAGTGAAAGGCGACGTA the PBM binding z-score was 3.11.
TCGAGTTGGTTACGGGGGCATTCAGGGATGAAGA gave a PBM binding z-score of 1.89.
Sequence CGAACTAGGTCACAGGACAGTGAAAGGCGACGTA has a PBM binding z-score of 3.27.
CCGAGTGGGTTACGAGGGGGCATTCAGTGCGAAT was tested, and the PBM binding z-score was 1.75.
Sequence CAAACTAGGTCACCGGAAAGTCAAAGTCCGCATG has a PBM binding z-score of 3.89.
CTGAGTAGGTTACGAGGGGGCATTCAGTGCGAAT was tested, and the PBM binding z-score was 1.72.
For CATACCGGGTCAGCTAGGCCAGAGTAGGGACGGC, the PBM binding z-score was 3.
In the case of AGATGTAGGTTAGGGTCATTCAGAAAGTAGGGAA, the PBM binding z-score is reported as 4.81.
For TCGAGTAGGTTACGGGTGCATTCAGGGATGAAGA, the PBM binding z-score was 1.29.

These sequences were tested on THRa:RXRa (NR concentration 90 nM, RXRa partner concentration 90 nM) in the same assay as above.
Outline: as §1
TGGAGTAGGTTACGGGGGCATTCAGGGATGAAGA gave a PBM binding z-score of 4.11.
CGTCCAAGGTCAGAGAGGTCAGTGTATGCCGAGT gave a PBM binding z-score of 4.14.
CCTACTGGGCCACGAAAGGTGATTGATTCAGTGA gave a PBM binding z-score of 1.41.
ATATGTAGGTTAGGGTCATTAAGAAAGTAGGGAA was tested, and the PBM binding z-score was 3.9.
With ATATGTAGGTAAGGGTCATTCAGAAAGTAGGGAA the PBM binding z-score was 3.01.
With ATATGTAGGTTAGGGTAATTCAGAAAGTAGGGAA the PBM binding z-score was 1.72.
Sequence AGTCCAAGTTCACTAGGTAACGTAAGATTCAGCT has a PBM binding z-score of 1.54.
TCTCGGAGGACACGAAAAGTCAGAGCTCGACATC gave a PBM binding z-score of 1.27.
Sequence ATATGTAGGTTAGGGTTATTCAGAAAGTAGGGAA has a PBM binding z-score of 2.45.
CGAACTAGGTCACCAAGACAGTGAAGAGGTTGGA showed a PBM binding z-score of 2.74.
For CTATGTAAGTTAAGGGGGTCATTCAGTTTGAAAG, the PBM binding z-score was 3.78.
Sequence CAAACTAGGTCAAGGGGTCAAAGTCCGCTTCCCG has a PBM binding z-score of 4.64.
Work on CGCACTAGGTCACCAGGACAGTGAAGAGGTTGGA yielded a PBM binding z-score of 3.34.
In the case of CGACCTAGGTCACCAGGACAGTGAAGAGGTTGGA, the PBM binding z-score is reported as 3.44.
Sequence CAAACTAGGTCACGAAAGGTCAACGTCGAATGAC has a PBM binding z-score of 5.36.
TATACAGGATCAAAGGCCAGAGTACGAATGTCGA gave a PBM binding z-score of -0.0517.
ATATGTAGGTTCCATCCGGGTCATTCAGGCTATG showed a PBM binding z-score of 3.44.
For CGAACTAGGTCACTAGGACAGTGAAGAGGTTGGA, the PBM binding z-score was 2.71.
In the case of CAAACTAGGTCACCGGGAGGTCAAAGTCCGCATG, the PBM binding z-score is reported as 4.94.
GCTGCTAGGTCAGGTTGGTCAACTAACGGGTACG gave a PBM binding z-score of 1.91.
In the case of CCGAGTAGGTTACGACGGGGCATTCAGTGCGAAT, the PBM binding z-score is reported as 2.
With CCGAGTAGGTTACGAGGGGGCATTCGGTGCGAAT the PBM binding z-score was 3.76.
In the case of CGAACAAGGTCAAAGGACAGTGAAAGGCGACGTA, the PBM binding z-score is reported as 3.57.
ATATGTAGGTTAAGGTCATTCAGAAAGTAGGGAA was tested, and the PBM binding z-score was 4.41.
For CTATGTAGGTTAAGGGGGTCACTCAGTTTGAAAG, the PBM binding z-score was 3.79.
In the case of CAAGCTAGGTCAAGAGGTCAAAGTCCGCTTCCCG, the PBM binding z-score is reported as 4.31.
With CGAACTAGGTCAAAGGACAGTAAAAGGCGACGTA the PBM binding z-score was 2.75.
In the case of TCGAGTAGGTTCCGGGGGCATTCAGGGATGAAGA, the PBM binding z-score is reported as 3.53.
TGAATGAGGTTTAAGATCAGGGAACGTGGCGTCG gave a PBM binding z-score of 0.0282.
In the case of TCGAGTAGGTTACGGGGGCATTCAAGGATGAAGA, the PBM binding z-score is reported as 4.28.
Work on CGAACTGGGTCAAAGGACAGTGAAAGGCGACGTA yielded a PBM binding z-score of 1.95.
With TCGAGTTGGTTACGGGGGCATTCAGGGATGAAGA the PBM binding z-score was 3.74.
CGAACTAGGTCACAGGACAGTGAAAGGCGACGTA was tested, and the PBM binding z-score was 2.86.
CCGAGTGGGTTACGAGGGGGCATTCAGTGCGAAT gave a PBM binding z-score of 3.72.
With CAAACTAGGTCACCGGAAAGTCAAAGTCCGCATG the PBM binding z-score was 3.54.
With CTGAGTAGGTTACGAGGGGGCATTCAGTGCGAAT the PBM binding z-score was 3.67.
CATACCGGGTCAGCTAGGCCAGAGTAGGGACGGC gave a PBM binding z-score of 2.53.
For AGATGTAGGTTAGGGTCATTCAGAAAGTAGGGAA, the PBM binding z-score was 3.92.
Sequence TCGAGTAGGTTACGGGTGCATTCAGGGATGAAGA has a PBM binding z-score of 2.22.
